Compound activity (PubChem BioAssay)
Anthrax LF inh2 – blocks Bacillus anthracis lethal factor protease; P15917; multiplex microsphere protease cleavage assay, LF; inhibition, % at 10 µM; hit rate 0.12% among 360,000; AID 588501; note: plate controls were buffer without enzyme for full effect and enzyme alone for no effect
Target sequence (P15917 whole entry, looked up): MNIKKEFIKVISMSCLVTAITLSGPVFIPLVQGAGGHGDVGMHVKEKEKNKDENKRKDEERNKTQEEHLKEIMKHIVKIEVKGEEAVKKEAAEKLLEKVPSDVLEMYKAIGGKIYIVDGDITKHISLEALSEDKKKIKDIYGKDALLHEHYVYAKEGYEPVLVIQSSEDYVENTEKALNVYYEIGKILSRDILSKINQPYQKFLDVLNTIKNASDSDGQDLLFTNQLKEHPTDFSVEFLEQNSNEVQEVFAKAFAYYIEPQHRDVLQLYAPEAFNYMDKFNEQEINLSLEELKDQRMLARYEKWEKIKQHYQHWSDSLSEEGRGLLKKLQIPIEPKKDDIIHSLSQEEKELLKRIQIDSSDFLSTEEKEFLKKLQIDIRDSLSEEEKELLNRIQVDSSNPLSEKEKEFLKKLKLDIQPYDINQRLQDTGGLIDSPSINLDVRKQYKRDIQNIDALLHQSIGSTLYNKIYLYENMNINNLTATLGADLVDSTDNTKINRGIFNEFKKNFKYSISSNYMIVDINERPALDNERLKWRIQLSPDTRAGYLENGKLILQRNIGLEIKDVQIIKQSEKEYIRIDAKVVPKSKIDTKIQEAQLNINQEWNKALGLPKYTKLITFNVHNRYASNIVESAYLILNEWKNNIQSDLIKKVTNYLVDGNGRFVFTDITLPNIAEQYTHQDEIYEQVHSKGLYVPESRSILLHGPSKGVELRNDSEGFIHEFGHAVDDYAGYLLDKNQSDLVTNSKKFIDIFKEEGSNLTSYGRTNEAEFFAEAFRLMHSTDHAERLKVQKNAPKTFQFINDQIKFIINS
SSB-PriA inh – blocks PriA binding to SSB C-terminal tail | AlphaScreen SSBct-PriA binding, biotinylated peptide | inhibition, % at 33 µM | hit rate 0.6% among 430,000; in the data active = inhibition mostly above about 37%, no sharp cut-off; inactive = mostly below about 20%;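 note: plate controls were negative control peptide for no effect and reference peptide for full effect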
BoNT-F LC inh – inhibitors of Botulinum neurotoxin F light chain protease. hit rate 0.22% among 360,000. Multiplex microsphere protease cleavage assay, flow cytometry. inhibition, % at 10 µM; in the data active = inhibition above about 35%, passing the limit was not always enough; inconclusive = no clear call, values can overlap the other calls; note: plate controls were buffer without enzyme for full effect and enzyme alone for no effect
BoNT-A LC inh2 – inhibitors of Botulinum neurotoxin A light chain protease; multiplex microsphere protease substrate cleavage, flow cytometry; inhibition, % at 10 µM; hit rate 0.17% among 360,000; AID 588499; note: plate controls were buffer without enzyme for full effect and enzyme alone for no effect
Autofluor counter – compound fluorescence in toxin protease inhibitor counterscreen; hit rate 3.1% among 360,000; fluorescence intensity (concentration not given with the values); AID 624483; compound autofluorescence counterscreen, microsphere flow cytometry; hits give high values; in the data active = fluorescence intensity above about 16000; inconclusive = no clear call, values can overlap the other calls
Starred values were filed as active, the others as inactive; u = inconclusive; x = no result given. Most compounds without a hit are left out; they make up all but 3.1% or so of the library. Cut-off read from the data, not from the text of the source, unless noted: active = inhibition above about 30%; inconclusive = no clear call, values can overlap the other calls; inactive = below that.

SMILES	Anthrax LF inh2	SSB-PriA inh	BoNT-F LC inh	BoNT-A LC inh2	Autofluor counter
O=C1c2ccccc2C(=O)N1CCCCN(C(=O)c1ccc([N+](=O)[O-])o1)c1ccc(Cl)cc1	x	40.0*	x	x	x
CC1CCCN(S(=O)(=O)c2ccc(C(=O)Nc3nnc(Cc4cccs4)o3)cc2)C1 (stereo not given)	x	37.0*	x	x	x
COc1ccc2oc(C(=O)Nc3nc(-c4ccccn4)cs3)c(C)c2c1	1.0	42.1*	-6.7	6.1	5806
Cc1oc(-c2ccccc2)nc1CSc1nc2c(c(=O)[nH]1)CCC2	-3.9	-1.0	-11.3	-0.9	4304
CCN(C1CCCCC1)S(=O)(=O)c1ccc(C(=O)O)cc1	-1.8	-10.9	-1.7	-0.3	23470*
Nc1c(C(=O)NCc2ccccc2)c2nc3ccccc3nc2n1CCCN1CCOCC1	3.4	-18.2	-3.0	12.1	2172
COc1ccc(S(=O)(=O)N2CCN(c3ccc4nnc(-c5ccco5)n4n3)CC2)cc1	x	-27.0	x	x	x
CCOC(=O)N1CCN(C(=O)CN(Cc2ccc(Cl)cc2)S(=O)(=O)c2ccccc2)CC1	-1.9	-4.2	-3.6	-0.8	24155*
COc1ccc(-c2ccccc2C2=CC(=O)CC(C)(C)C2=O)cc1	21.9	x	8.2	18.2	3662
CN(C)CCCN(C(=O)c1sc2ccccc2c1Cl)c1nc2c(F)cccc2s1	-3.9	13.4	15.1	0.9	2553
O=C(NCCc1ccncc1)C(F)(F)F	0.1	-10.1	-0.5	-1.0	24347*
Cc1ccc(/C=C2/SC(=S)N(C3CCCCC3)C2=O)o1	24.5	10.4	26.2	38.6*	3828
Cc1cc(NN=C(CCC(=O)O)C(=O)O)nc2ccccc12	x	1.2	x	x	x
Cc1ccc(N=CC2=C(O)CC(c3ccco3)CC2=O)cc1 (stereo not given)	-0.6	-19.6	17.5	10.2	17259*
O=C(c1cnccn1)N1C2C=CCC1CC2 (stereo not given)	x	0.0	x	x	x
COc1ccc(C(=O)NNC(=O)CSc2nnc(COc3ccccc3)n2C)cc1	-6.6	-3.0	-1.7	0.3	16210*
O=C1c2cccc3cccc(c23)C(=O)N1CCc1nc2sc3c(c2c(=O)[nH]1)CCCC3	x	-5.0	x	x	x
COc1ccc(-c2ccc(=O)n(CCCNC(=O)c3cc4ccccc4oc3=O)n2)cc1	x	-4.0	x	x	x
O=C(Nc1cccc(C(F)(F)F)c1)C1CCCN(S(=O)(=O)c2cnc[nH]2)C1 (stereo not given)	-2.6	-6.0	1.5	2.0	22065*
CC(C)C(=O)Nc1ccc(C(=O)NCCNC(=O)Cc2cccs2)cc1	x	-6.0	x	x	x
O=C(c1ccc(=O)[nH]c1)N1CCC[C@H](Cc2nc(-c3ccsc3)no2)C1	x	4.0	x	x	x
O=C(Nc1nc(-c2ccccn2)cs1)c1ccc(F)c(S(=O)(=O)N2CCOCC2)c1	-0.2	45.4*	-2.1	0.8	3887
CCOC(=O)c1cc(NC(=O)N(C(C)C)C(C)C)c(C)nc1C	-1.8	-15.1	-5.2	-1.0	16634*
CCN(CC)c1cc(C(F)(F)F)nc(-c2ccccn2)n1	7.4	-7.6	12.4	1.7	8722
CCOC(=O)c1c(-c2cccs2)csc1NC(=O)CN(CC)CC	-6.4	-32.3	-0.6	-1.5	22950*
SMILES	Anthrax LF inh2	SSB-PriA inh	BoNT-F LC inh	BoNT-A LC inh2	Autofluor counter
COc1cccc(-c2nc(-c3ccc(NC(=O)Cc4ccccc4OC)cc3)no2)c1	-0.4	-4.1	-3.7	0.1	2236
Cc1cccc(NC(=O)c2cccc3c2C(=O)c2ccccc2-3)c1	-0.3	-2.3	0.3	-0.2	23188*
CSc1ccc(-c2noc(Cn3ccn4nc(-c5ccc(Cl)cc5)cc4c3=O)n2)cc1	x	-1.0	x	x	x
COC(=O)c1ccc(Cn2c(=O)n(Cc3ccccc3)c(=O)c3ncccc32)o1	x	4.0	x	x	x
CCSc1nnc(NC(=O)C2(C)Cc3ccccc3C(=O)O2)s1 (stereo not given)	-11.5	-3.8	6.3	4.8	17590*
Cc1ccc(S(=O)(=O)NC2CCOC(C)(C)C2)cc1 (stereo not given)	6.8	-13.7	-10.8	-0.6	3756
O=C(NCc1ccco1)c1cc(-c2ccc3c(c2)OCO3)on1	-2.9	-5.0	-6.5	-4.3	17176*
CCOC(=O)C1=C(Cc2ccc(Cl)cc2)C(=O)c2ccccc2C1=O	-9.0	25.9	-9.9	2.9	23250*
O=C(CCS(=O)(=O)c1ccc(F)cc1)Nc1nc(-c2ccccn2)cs1	-1.0	43.0*	3.6	-1.0	4342
O=C(CCn1c(=O)c2sccc2n(CC(=O)NCc2ccco2)c1=O)NCc1ccccc1	-4.2	-7.1	-8.8	-4.2	24369*
COc1ccccc1C(=O)Nc1ccc2c(c1)nc1n2CCSC1	-0.8	0.9	8.3	1.9	u
CSc1ccccc1NC(=O)c1cnc2ccc(C)cn2c1=O	x	-3.0	x	x	x
CCOc1ccc(C(=O)NCC2(c3ccccc3)CCOCC2)cc1	-0.9	-11.5	-13.9	-0.7	2975
O=S(=O)(NCc1cc(C2CC2)n(C2CCCC2)n1)c1ccc2c(c1)CCO2	x	-3.0	x	x	x
CCCCNC(=O)c1ccc(N2CCOCC2)c(NS(=O)(=O)c2ccc(OC)cc2)c1	1.7	-10.7	8.3	9.3	20173*
Cc1cc(C(=O)CSc2nc3scc(-c4ccccc4)c3c(=O)n2-c2ccccc2)c(C)n1-c1ccccc1F	x	1.0	x	x	x
CCOC(=O)CSc1nnc2n1C(C)(C)Cc1ccccc1-2	-2.4	-5.1	1.6	0.7	16513*
COc1ccc(/C=c2/s/c(=C\C(=O)C(C)(C)C)[nH]c2=O)cc1O	x	0.8	x	x	x
C/C(=C\c1ccco1)[N+](=O)[O-]	x	26.0	x	x	x
O=C(COc1ccc2ccccc2c1Br)N1CCN(c2ccccn2)CC1	-1.3	-13.4	0.7	1.8	21691*
Cc1sc(NC(=O)c2ccco2)c(CN2CCN(c3ccc(F)cc3)CC2)c1C	11.7	-12.5	0.0	3.2	8160
CSCCC(N=Cc1c(O)n(-c2ccc(Br)cc2)c(=O)[nH]c1=O)C(=O)OC(C)(C)C (stereo not given)	1.2	-2.5	3.7	u	21352*
O=C(NCCCN1CCOCC1)c1cc(-c2ccc(F)cc2)on1	1.8	-8.6	9.3	6.4	18525*
Cc1cc(C)n(-c2nc3ccccc3nc2N2CCCC2)n1	1.2	-20.6	4.1	3.2	19617*
Cc1cc(C)n(C(=O)c2ccc(C)c(S(=O)(=O)N3CCCCC3)c2)n1	-0.4	-20.1	0.4	-1.8	16992*
SMILES	Anthrax LF inh2	SSB-PriA inh	BoNT-F LC inh	BoNT-A LC inh2	Autofluor counter
Cc1nn(Cc2ccc(F)cc2)c(C)c1NC(=O)c1cnn2c1NC(c1ccccc1)CC2C(F)(F)F (stereo not given)	-1.5	1.3	-4.4	-0.5	11817
COCCNC(=O)c1cc2cc(Br)cc(OC)c2oc1=O	0.9	-11.2	-4.4	u	21622*
O=C(NCCCN1CCOCC1)c1ccc(CS(=O)(=O)c2cccc(C(F)(F)F)c2)o1	-1.7	-15.1	-3.9	-2.5	22992*
COC(=O)c1ccc(COc2cccc3c2CCN(Cc2ccc(F)cc2)C3=O)o1	x	-10.0	x	x	x
CO[C@@H](CNC(=O)NCc1cccs1)c1cccc(F)c1	x	-10.0	x	x	x
CCCC(=O)N(CCn1cccn1)c1nc2ccc(OC)cc2s1	x	-10.0	x	x	x
Cc1c(NS(=O)(=O)c2ccc3[nH]c(=O)[nH]c3c2)c(=O)n(-c2ccccc2)n1C	1.3	-10.5	6.5	6.3	20240*
CC(C)(C)c1cnnn1-c1ccc(NC(=O)c2ccc3c(c2)OCO3)cc1	-1.5	-13.2	-5.3	-3.6	23470*
O=C1C(Oc2ccccc2)C(c2cccs2)N1Cc1ccc2c(c1)OCO2 (stereo not given)	-1.0	-16.1	2.7	-0.2	9394
COC(=O)[C@@H]1C[C@H]2CC[C@H](O)C[C@H]2N1Cc1ccc(C(C)(C)C)cc1	0.1	100.7*	3.3	0.9	3568
